Results reported in PubChem BioAssay (Tox21).
“And” between values parts separate entries of the source, which are not always exact repeats. Equal values may be shown once. Inconclusive results are not listed. Where a call stands in place of a potency, no number is given. More than one record can exist for a structure, and the calls need not agree. The source made the active and inactive calls. Unless noted, the call rests on the fitted dose curve; in most records, active means well fitted curve in the direction sought with a large enough effect in the repeat runs; inconclusive means weak or mixed curves; inactive means no such curve, though single readings can be large; an effect the other way counts as inactive or inconclusive.

System: not listed separately
Assay: qHTS assay to identify small molecule agonists of the androgen receptor (AR) signaling pathway in the presence of an antagonist - cell viability counter screen (AID 1259379);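 further: MDA-kb2 human breast cancer cells carrying an MMTV luciferase reporter; nearly all actives have a fitted effect of over 25% in size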
Settings: MDA-kb2 viability, CellTiter-Fluor, 16 h; series mostly up to 92.4 µM
How it was run: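 MDA-kb2 cells (MMTV-luciferase, AR/GR), 3,000/well, 5 h attachment, then 3.0 µM nilutamide (final) and compounds at 15 concentrations. Viability by CellTiter-Fluor fluorescence after 16 h at 37 °C, 0% CO2, in the reporter wells.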

Row | Structure (SMILES) | Potency
1 | CS(=O)(=O)Cl | inactive
2 | CCC(C(N)=O)N1CCCC1=O (stereo not drawn) | inactive
3 | CN(CCO)CCO | inactive
4 | NCCOS(=O)(=O)O | inactive
5 | C=CCCC#N | inactive
6 | O=C(NC(O)C(Cl)(Cl)Cl)NC(O)C(Cl)(Cl)Cl (stereo not drawn) | inactive
7 | COc1cccc(C=O)c1 | inactive
8 | CCC(C)C(C)(COC(N)=O)COC(N)=O (stereo not drawn) | inactive

System: not listed separately
Assay: qHTS assay to identify small molecule agonists of the estrogen receptor beta (ER-beta) signaling pathway - cell viability counter screen (AID 1259380); further: nearly all actives have a fitted effect of over 30% in size; further: potency means the concentration at half of the fitted maximal effect
Settings: ER-beta-bla HEK293T viability, CellTiter-Glo luminescence, 16 h; series mostly up to 92.4 µM
How it was run: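 ER-beta-UAS-bla HEK293T cells in medium with 2% charcoal-stripped FBS, pre-incubated 6 hr, then treated 16 hr at 37C. Cytotoxicity read in the same wells by CellTiter-Glo luminescence after 30 min at room temperature.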

Row | Structure (SMILES) | Potency
9 | CC(C)(C)C(=O)Cl | inactive
10 | O=C1C2CC=CCC2C(=O)N1SC(Cl)(Cl)Cl (stereo not drawn) | inactive and 30.1 µM (active)
11 | O=C(Cl)C(Cl)Cl | inactive
12 | C/C=C/CC#N | inactive
13 | S=C=S | inactive
14 | O=C1CC(=O)NC(=O)N1 | inactive
15 | CCN(CCO)CCO | inactive
16 | ClC1=C(Cl)C2(Cl)C(CBr)CC1(Cl)C2(Cl)Cl (stereo not drawn) | inactive
17 | CCOC(=O)c1ncn2c1CN(C)C(=O)c1c(I)cccc1-2 | inactive
18 | COc1ccccc1OC | inactive
19 | c1cncc([C@@H]2CCCCN2)c1 | inactive
20 | CCOP(=S)(OCC)Oc1ccc(Cl)cc1Cl | inactive
21 | CC(Cc1ccccc1)NCCn1cnc2c1c(=O)n(C)c(=O)n2C (stereo not drawn) | inactive
22 | CC(C)(O)C(Cl)(Cl)Cl | inactive
23 | O=C(Cl)CCl | inactive
24 | C=C1C[C@@H]2[C@H](CC[C@]3(C)C(=O)CC[C@@H]23)[C@@]2(C)C=CC(=O)C=C12 | inactive
25 | N#CN | inactive
26 | CCN(CCO)CCn1c(Cc2ccccc2)nc2c1c(=O)n(C)c(=O)n2C | inactive

Row | Structure (SMILES) | Potency
27 | CC[C@H](N)c1ccccc1 | inactive
28 | C=CC1(C)OC(=O)N(c2cc(Cl)cc(Cl)c2)C1=O (stereo not drawn) | 27.1 µM (active) and 21.7 µM (active)
29 | CN=CNc1ccc(C)cc1C | inactive
30 | O=C(Cl)C(Cl)(Cl)Cl | inactive
31 | CCOC(=O)C(Cl)Cc1cc(-n2nc(C)n(C(F)F)c2=O)c(F)cc1Cl (stereo not drawn) | inactive
32 | Cc1cc(OC(=O)N(C)C)nn1C(=O)N(C)C | inactive
33 | O=C(O)c1c(Cl)ccc2cc(Cl)cnc12 | inactive
34 | COP(=O)(OC)O/C(C)=C/C(=O)N(C)C | inactive
35 | Cn1c(CCCC(=O)O)nc2cc(N(CCCl)CCCl)ccc21 | inactive
36 | CS(=O)(=O)Cl | inactive
37 | CCC(C(N)=O)N1CCCC1=O (stereo not drawn) | inactive
38 | CN(CCO)CCO | inactive
39 | NCCOS(=O)(=O)O | inactive
40 | C=CCCC#N | inactive
41 | O=C(NC(O)C(Cl)(Cl)Cl)NC(O)C(Cl)(Cl)Cl (stereo not drawn) | inactive
42 | COc1cccc(C=O)c1 | inactive
43 | CCC(C)C(C)(COC(N)=O)COC(N)=O (stereo not drawn) | inactive

System: not listed separately
Assay: qHTS assay to identify small molecule antagonists of the estrogen receptor beta (ER-beta) signaling pathway - cell viability counter screen (AID 1259382); further: nearly all actives have a fitted effect of over 55% in size; further: potency means the concentration at half of the fitted maximal effect
Settings: ER-beta-UAS-bla HEK293T viability, CellTiter-Glo luminescence, 16 h; series mostly up to 92.4 µM
How it was run: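 ER-beta-UAS-bla HEK293T cells in 2% charcoal-stripped FBS medium, treated with compound plus 1 nM 17-beta-estradiol for 16 h at 37C. Viability read by CellTiter-Glo luminescence after 30 min at room temperature in the same wells.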

Row | Structure (SMILES) | Potency
44 | CC(C)(C)C(=O)Cl | inactive
45 | O=C1C2CC=CCC2C(=O)N1SC(Cl)(Cl)Cl (stereo not drawn) | inactive and 30.1 µM (active)
46 | O=C(Cl)C(Cl)Cl | inactive
47 | C/C=C/CC#N | inactive
48 | S=C=S | inactive
49 | O=C1CC(=O)NC(=O)N1 | inactive
50 | CCN(CCO)CCO | inactive
51 | ClC1=C(Cl)C2(Cl)C(CBr)CC1(Cl)C2(Cl)Cl (stereo not drawn) | inactive
52 | CCOC(=O)c1ncn2c1CN(C)C(=O)c1c(I)cccc1-2 | inactive
53 | COc1ccccc1OC | inactive
54 | c1cncc([C@@H]2CCCCN2)c1 | inactive
55 | CCOP(=S)(OCC)Oc1ccc(Cl)cc1Cl | inactive
56 | CC(Cc1ccccc1)NCCn1cnc2c1c(=O)n(C)c(=O)n2C (stereo not drawn) | inactive
57 | CC(C)(O)C(Cl)(Cl)Cl | inactive
58 | O=C(Cl)CCl | inactive
59 | C=C1C[C@@H]2[C@H](CC[C@]3(C)C(=O)CC[C@@H]23)[C@@]2(C)C=CC(=O)C=C12 | inactive
60 | N#CN | inactive
61 | CCN(CCO)CCn1c(Cc2ccccc2)nc2c1c(=O)n(C)c(=O)n2C | inactive

Row | Structure (SMILES) | Potency
62 | CC[C@H](N)c1ccccc1 | inactive
63 | C=CC1(C)OC(=O)N(c2cc(Cl)cc(Cl)c2)C1=O (stereo not drawn) | 54.2 µM (active) and inactive
64 | CN=CNc1ccc(C)cc1C | inactive
65 | O=C(Cl)C(Cl)(Cl)Cl | inactive
66 | CCOC(=O)C(Cl)Cc1cc(-n2nc(C)n(C(F)F)c2=O)c(F)cc1Cl (stereo not drawn) | inactive
67 | Cc1cc(OC(=O)N(C)C)nn1C(=O)N(C)C | inactive
68 | O=C(O)c1c(Cl)ccc2cc(Cl)cnc12 | inactive
69 | COP(=O)(OC)O/C(C)=C/C(=O)N(C)C | inactive
70 | Cn1c(CCCC(=O)O)nc2cc(N(CCCl)CCCl)ccc21 | inactive
71 | CS(=O)(=O)Cl | inactive
72 | CCC(C(N)=O)N1CCCC1=O (stereo not drawn) | inactive
73 | CN(CCO)CCO | inactive
74 | NCCOS(=O)(=O)O | inactive
75 | C=CCCC#N | inactive
76 | O=C(NC(O)C(Cl)(Cl)Cl)NC(O)C(Cl)(Cl)Cl (stereo not drawn) | inactive
77 | COc1cccc(C=O)c1 | inactive
78 | CCC(C)C(C)(COC(N)=O)COC(N)=O (stereo not drawn) | inactive

Target: Estrogen receptor (Homo sapiens) (UniProt P03372)
Assay: qHTS assay to identify small molecule agonists of the estrogen receptor alpha (ER-alpha) signaling pathway in the presence of an antagonist (AID 1259383; calls by dose curve; further: nearly all actives have a fitted effect of over 15% in size; further: potency means the concentration at half of the fitted maximal effect)
Settings: VM7Luc4E2 cells, ERE-luciferase, +ICI-182,780, 22 h; series mostly up to 92.4 µM
How it was run: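 VM7Luc4E2 cells express endogenous full-length ER-alpha with an ERE-luciferase reporter and were hormone-deprived for 5 days. Compounds at 15 concentrations were added with 10.0nM ICI-182,780 for 22hr at 37C. Luminescence was read with ONE-Glo.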

Estrogen receptor (Homo sapiens), sequence (P03372 whole entry, looked up): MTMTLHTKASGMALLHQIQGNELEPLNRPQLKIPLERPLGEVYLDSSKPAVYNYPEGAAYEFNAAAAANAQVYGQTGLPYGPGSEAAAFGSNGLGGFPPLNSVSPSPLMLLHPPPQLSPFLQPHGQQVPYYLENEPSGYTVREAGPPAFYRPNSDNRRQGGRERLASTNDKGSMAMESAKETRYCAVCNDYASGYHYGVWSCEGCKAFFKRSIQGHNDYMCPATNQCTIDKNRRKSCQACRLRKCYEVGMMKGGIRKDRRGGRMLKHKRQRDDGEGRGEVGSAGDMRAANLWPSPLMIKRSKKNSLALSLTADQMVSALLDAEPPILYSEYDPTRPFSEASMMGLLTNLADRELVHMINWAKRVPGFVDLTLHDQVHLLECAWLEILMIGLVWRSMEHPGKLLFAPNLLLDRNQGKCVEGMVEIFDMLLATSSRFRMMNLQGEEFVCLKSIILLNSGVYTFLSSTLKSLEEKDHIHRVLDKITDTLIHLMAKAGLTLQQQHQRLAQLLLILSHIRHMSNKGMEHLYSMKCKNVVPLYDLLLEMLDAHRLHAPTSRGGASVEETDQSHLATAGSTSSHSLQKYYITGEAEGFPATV

Row | Structure (SMILES) | Potency
79 | CC(C)(C)C(=O)Cl | inactive
80 | O=C1C2CC=CCC2C(=O)N1SC(Cl)(Cl)Cl (stereo not drawn) | 2.42 µM (active) and inactive
81 | O=C(Cl)C(Cl)Cl | inactive
82 | C/C=C/CC#N | inactive
83 | S=C=S | inactive
84 | O=C1CC(=O)NC(=O)N1 | inactive
85 | CCN(CCO)CCO | inactive
86 | ClC1=C(Cl)C2(Cl)C(CBr)CC1(Cl)C2(Cl)Cl (stereo not drawn) | inactive
87 | CCOC(=O)c1ncn2c1CN(C)C(=O)c1c(I)cccc1-2 | inactive
88 | COc1ccccc1OC | inactive
89 | c1cncc([C@@H]2CCCCN2)c1 | inactive
90 | CCOP(=S)(OCC)Oc1ccc(Cl)cc1Cl | inactive
91 | CC(Cc1ccccc1)NCCn1cnc2c1c(=O)n(C)c(=O)n2C (stereo not drawn) | inactive
92 | CC(C)(O)C(Cl)(Cl)Cl | inactive
93 | O=C(Cl)CCl | inactive
94 | C=C1C[C@@H]2[C@H](CC[C@]3(C)C(=O)CC[C@@H]23)[C@@]2(C)C=CC(=O)C=C12 | inactive
95 | N#CN | inactive
96 | CCN(CCO)CCn1c(Cc2ccccc2)nc2c1c(=O)n(C)c(=O)n2C | inactive

Row | Structure (SMILES) | Potency
97 | CC[C@H](N)c1ccccc1 | inactive
98 | C=CC1(C)OC(=O)N(c2cc(Cl)cc(Cl)c2)C1=O (stereo not drawn) | inactive
99 | CN=CNc1ccc(C)cc1C | inactive
100 | O=C(Cl)C(Cl)(Cl)Cl | inactive
101 | CCOC(=O)C(Cl)Cc1cc(-n2nc(C)n(C(F)F)c2=O)c(F)cc1Cl (stereo not drawn) | inactive
102 | Cc1cc(OC(=O)N(C)C)nn1C(=O)N(C)C | inactive
103 | O=C(O)c1c(Cl)ccc2cc(Cl)cnc12 | inactive
104 | COP(=O)(OC)O/C(C)=C/C(=O)N(C)C | inactive
105 | Cn1c(CCCC(=O)O)nc2cc(N(CCCl)CCCl)ccc21 | inactive
106 | CS(=O)(=O)Cl | inactive
107 | CCC(C(N)=O)N1CCCC1=O (stereo not drawn) | inactive
108 | CN(CCO)CCO | inactive
109 | NCCOS(=O)(=O)O | inactive
110 | C=CCCC#N | inactive
111 | O=C(NC(O)C(Cl)(Cl)Cl)NC(O)C(Cl)(Cl)Cl (stereo not drawn) | inactive
112 | COc1cccc(C=O)c1 | inactive
113 | CCC(C)C(C)(COC(N)=O)COC(N)=O (stereo not drawn) | inactive
